PubChem BioAssay AID1794808 (University of Kansas High Throughput Screening Laboratory, 2022)
Screen size: about 210,000 compounds; about 520 (0.25%) were called active. This is one part of a sample in which actives are shown more often than they occur. Cut-off read from the data, not from the text of the source: active = inhibition above about 50%; inactive = the rest.

These compounds were tested on Plasmodium falciparum apicoplast DNA polymerase (apPOL) (assay: Pf-apPOL inhibitors, biochemical, fluorescence (AID 1794808)). Settings: Recombinant Pf-apPOL, molecular beacon fluorescence, 1.5 h; at 10 µM; hits give high values.

| SMILES | inhibition |
| --- | --- |
| Cc1nnc(SCc2nc3ccccc3c(=O)n2-c2ccccc2Cl)s1 | 0.3% (inactive) |
| CCCCC1(c2ccccc2)C(=O)NC(=O)NC1=O | 81.2% (active) |
| CCn1cc(C(=O)NCc2cccc(C)c2)c2cccnc21 | -12.8% (inactive) |
| CCC1(c2ccccc2)C(=O)NC(=O)N(C(=O)c2ccccc2I)C1=O (stereo not given) | -1.8% (inactive) |
| CCC1(c2ccccc2)C(=O)NC(=O)N(C)C1=O (stereo not given) | -0.8% (inactive) |
